Assay [1] has as its system Human papillomavirus type 1a protein E7 (residues 44-93). Kind of assay: small molecules binding HPV E7 44-93 – biochemical, small-molecule microarray, residues 44-93, 635 nm fluorescence, primary screen (AID 1108).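 Also: E7 fragment applied at 1 µg/mL in TBST for 1 h at 4 C; score combines spot fluorescence with its signal to noise ratio.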 Conditions: fluorescence 635 nm, higher = more signal.
Assay [2] in a line: hepatitis C replication reporter changes, two-sided – Huh7 cells, luciferase reporter, HCV replication inhibitor project, primary screen (AID 1109).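 Also: huh7 hepatoma cells harbouring a luciferase neomycin HCV replicon reporter; luciferase luminescence as measure of HCV replicon replication; test concentration not given here.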 The following applies: Huh7 HCV replicon luciferase reporter, 48 h; higher = more signal. (A reporter such as luciferase makes a cellular process visible.)
Assay [3] addresses Left-right determination factor 2 (Homo sapiens) (UniProt O00292). Description: small molecules binding LEFTY2 protein – biochemical, small-molecule microarray, 635 nm fluorescence scan, primary screen (AID 1110). Conditions: higher = more signal.
Assay [4] deals with Calmodulin-1 (Homo sapiens) (UniProt P0DP23). Description: small molecules binding calmodulin-1 with EGTA – biochemical, small-molecule microarray, Cy5-labelled CALM1, profiling panel (AID 1111).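 Also: labelled calmodulin applied in Tris saline Tween buffer holding calcium plus EGTA and DTT.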 The following applies: Cy5-CALM1 binding fluorescence, higher = more signal.
Assay [5] shares this target. Description: small molecules binding Ca-loaded calmodulin-1 – biochemical, small-molecule microarray, Cy5-labelled CALM1, plus calcium, artefact control for SMM control-protein annotation, profiling panel (AID 1112).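 Also: score merges spot fluorescence with signal to noise from triplicate slides.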 Conditions: Cy5-CALM1 binding fluorescence, higher = more signal.
A short description of assay [6]: probe aWnt5a binding to arrayed compounds – biochemical, biotinylated probe, 635/667 nm fluorescence, primary screen (AID 1113).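 Also: score merges 667 nm fluorescence intensity with signal-to-noise per printed feature.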 Conditions: small-molecule microarray, higher = more signal.
Assay [7] in a line: probe aShh binding to arrayed compounds – biochemical, biotinylated probe, 635/667 nm fluorescence, primary screen (AID 1114).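 Also: probe is biotin-labelled aShh protein from a stem cell growth factor screen; measures binding of labelled protein to compounds printed on the slide; score merges feature fluorescence at 667 nm with signal-to-noise.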 The following applies: small-molecule microarray, higher = more signal.
Assay [8] is described as follows: probe aNog binding to arrayed compounds – biochemical, biotinylated probe, 635/667 nm fluorescence, primary screen (AID 1115).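 Also: probe is biotinylated aNog protein used at 0.15 µg/mL for 1 h at 4 C; z-score combines 667 nm fluorescence of each spot with its signal to noise.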 The following applies: small-molecule microarray, higher = more signal.
In assay [9] the target is Torsin-1A-interacting protein 1 (Homo sapiens) (UniProt Q5JTV8). Kind of assay: compound microarray binding of lysate hLAP1 – cell lysate, small-molecule microarray, COS7 lysate, 635/667 nm fluorescence, primary screen (AID 1116). Conditions: 635 nm fluorescence, higher = more signal.
Sequence of Torsin-1A-interacting protein 1 (Homo sapiens) (Q5JTV8 whole entry, looked up): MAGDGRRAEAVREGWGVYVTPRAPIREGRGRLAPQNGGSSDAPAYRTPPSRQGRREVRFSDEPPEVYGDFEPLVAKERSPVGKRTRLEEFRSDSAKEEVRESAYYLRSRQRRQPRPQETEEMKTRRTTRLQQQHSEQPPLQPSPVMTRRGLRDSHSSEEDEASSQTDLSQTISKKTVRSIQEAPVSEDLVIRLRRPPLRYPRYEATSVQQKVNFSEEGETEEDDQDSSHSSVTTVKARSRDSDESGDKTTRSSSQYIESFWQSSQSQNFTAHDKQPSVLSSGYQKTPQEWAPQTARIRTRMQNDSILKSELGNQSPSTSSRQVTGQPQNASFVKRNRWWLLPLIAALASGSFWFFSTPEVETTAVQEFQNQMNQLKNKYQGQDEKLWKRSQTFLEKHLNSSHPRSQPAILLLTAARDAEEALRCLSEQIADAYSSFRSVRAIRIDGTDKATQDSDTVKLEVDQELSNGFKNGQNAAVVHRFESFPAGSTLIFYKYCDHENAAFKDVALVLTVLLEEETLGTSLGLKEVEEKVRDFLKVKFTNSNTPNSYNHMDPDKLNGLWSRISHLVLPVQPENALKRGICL
Assay [10] deals with Alpha-bungarotoxin (Bungarus multicinctus) (UniProt P60615). Description: compounds binding labelled alpha-BTX control protein – biochemical, small-molecule microarray, Alexa647 label, 635/667 nm fluorescence, artefact control for SMM control protein annotation, profiling panel (AID 1117). The following applies: alpha-BTX-A647 binding fluorescence, higher = more signal.
Sequence of Alpha-bungarotoxin (Bungarus multicinctus) (P60615 whole entry, looked up): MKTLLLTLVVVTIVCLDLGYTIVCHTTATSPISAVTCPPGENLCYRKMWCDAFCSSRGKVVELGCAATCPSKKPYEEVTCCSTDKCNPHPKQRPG
For another assay, the target named is Albumin (Bos taurus) (UniProt P02769). Kind of assay: compounds binding labelled BSA control protein – biochemical, small-molecule microarray, Alexa647 label, 635/667 nm fluorescence, artefact control for SMM control protein annotation, profiling panel (AID 1118).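 Also: score merges 667 nm emission intensity and signal-to-noise per printed compound spot.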 The following applies: BSA-A647 binding, fluorescence 635 nm, higher = more signal.
Sequence of Albumin (Bos taurus) (P02769 whole entry, looked up): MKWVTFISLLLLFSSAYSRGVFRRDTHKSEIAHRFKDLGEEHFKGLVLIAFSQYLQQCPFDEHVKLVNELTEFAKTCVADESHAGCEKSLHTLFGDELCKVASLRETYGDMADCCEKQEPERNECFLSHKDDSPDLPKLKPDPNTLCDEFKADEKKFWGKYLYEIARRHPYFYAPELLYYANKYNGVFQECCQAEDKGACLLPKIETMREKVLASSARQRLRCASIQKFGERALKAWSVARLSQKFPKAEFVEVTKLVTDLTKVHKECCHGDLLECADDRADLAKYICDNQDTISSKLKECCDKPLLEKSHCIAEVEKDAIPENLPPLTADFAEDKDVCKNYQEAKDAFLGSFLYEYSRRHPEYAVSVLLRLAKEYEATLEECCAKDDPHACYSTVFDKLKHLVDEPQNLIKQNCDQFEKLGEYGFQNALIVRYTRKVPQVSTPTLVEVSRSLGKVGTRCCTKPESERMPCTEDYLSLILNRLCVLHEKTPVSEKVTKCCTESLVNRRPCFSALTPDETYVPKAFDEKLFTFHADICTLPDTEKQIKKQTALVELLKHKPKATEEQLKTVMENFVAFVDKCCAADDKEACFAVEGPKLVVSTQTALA
The nature of assay [11]: probe aXIP binding to arrayed compounds – biochemical, NeuroSMM set, 635/667 nm fluorescence, primary screen (AID 1119).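 Also: probe is the protein aXip251-270 applied at 1 µg/mL to compound-printed slides; binding of probe to printed compounds measured as 667 nm fluorescence plus signal to noise.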 The following applies: small-molecule microarray, higher = more signal, called active from +8 up or from −8 down.
Assay [12] can be described thus: probe aNOTCH3 binding on compound microarray – biochemical, small-molecule microarray, 635/667 nm fluorescence, primary screen (AID 1120).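 Also: probe is a biotin-tagged antibody raised against NOTCH3 rather than NOTCH3 protein; score merges spot fluorescence near 667 nm with spot signal to noise.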 The following applies: higher = more signal.
Assay [13] in a line: probe aNOTCH2 binding on compound microarray – biochemical, small-molecule microarray, 635/667 nm fluorescence, primary screen (AID 1121).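 Also: score merges feature fluorescence read at 667 nm with its signal to noise.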 Conditions: higher = more signal.
The target of assay [14] is Carbonic anhydrase 2 (Homo sapiens) (UniProt P00918). Kind of assay: compounds binding carbonic anhydrase 2 – biochemical, small-molecule microarray, Alexa647-labelled CAII, profiling panel (AID 1122). Conditions: CAII-A647 binding fluorescence, higher = more signal.
A short description of assay [15]: COS7 lysate on small-molecule microarray, probe aHis, 635 nm (AID 1123).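 Also: z-score combines 667nm fluorescence intensity with signal-to-noise per printed compound spot.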 The following applies: COS7 cell lysate, fluorescence, higher = more signal.
The nature of assay [16]: probe aLAP1 signal on lysate-treated microarray – cell lysate, small-molecule microarray, COS7 lysate, primary screen (AID 1124).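 Also: lysate comes from COS7 cells expressing LAP1 and is applied at 0.3 µg/mL; score merges spot fluorescence near 667 nm with signal-to-noise over triplicate slides.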 The following applies: probe aLAP1, fluorescence, higher = more signal.
A further assay deals with Sam68 (KHDRBS1). Description: compounds binding KHDRBS1 protein – biochemical, small-molecule microarray, 635 nm fluorescence, primary screen (AID 1125).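 Also: score merges 667 nm channel intensity with signal to noise over triplicate slides.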 The following applies: higher = more signal.
Assay [17] concerns Chordin-like protein 2 (CHRDL2). Description: compounds binding chordin-like 2 – biochemical, small-molecule microarray, 635 nm fluorescence, primary screen (AID 1126).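 Also: printed compound slides probed with Chrdl2 protein at 4 µg/mL for 1 h at 4 C; score merges 667 nm emission intensity with signal to noise over three replicate slides.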 The following applies: fluorescence 635 nm, higher = more signal.
Assay [18] addresses Concanavalin-A (Canavalia ensiformis) (UniProt P02866). Description: compounds binding concanavalin A lectin – biochemical, small-molecule microarray, Alexa647 label, 635 nm, artefact control for SMM control protein annotation, primary screen (AID 1127).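 Also: z combines 667 nm emission intensity with signal-to-noise across three replicate slides.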 The following applies: ConA-A647 binding fluorescence, higher = more signal.

Activity calls are given as the source filed them.

Sequence of Concanavalin-A (Canavalia ensiformis) (P02866 whole entry, looked up): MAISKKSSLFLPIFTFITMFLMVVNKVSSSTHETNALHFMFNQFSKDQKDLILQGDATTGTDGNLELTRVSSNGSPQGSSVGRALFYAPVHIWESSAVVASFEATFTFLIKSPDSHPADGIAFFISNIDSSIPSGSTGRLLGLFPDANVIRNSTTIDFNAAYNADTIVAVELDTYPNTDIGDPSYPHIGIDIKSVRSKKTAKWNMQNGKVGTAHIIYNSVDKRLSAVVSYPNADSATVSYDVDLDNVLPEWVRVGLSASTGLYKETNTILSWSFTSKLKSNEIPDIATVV
Sequence of Left-right determination factor 2 (Homo sapiens) (O00292 whole entry, looked up): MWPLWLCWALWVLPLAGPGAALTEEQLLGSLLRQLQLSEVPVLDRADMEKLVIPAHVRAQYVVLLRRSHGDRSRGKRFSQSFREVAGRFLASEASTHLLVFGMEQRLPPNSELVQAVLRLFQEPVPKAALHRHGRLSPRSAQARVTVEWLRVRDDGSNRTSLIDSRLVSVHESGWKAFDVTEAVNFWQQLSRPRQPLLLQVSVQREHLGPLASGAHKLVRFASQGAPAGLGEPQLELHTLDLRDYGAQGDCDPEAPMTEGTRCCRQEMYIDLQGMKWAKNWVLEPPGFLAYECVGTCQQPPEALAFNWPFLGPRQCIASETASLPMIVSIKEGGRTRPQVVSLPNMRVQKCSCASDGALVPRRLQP

Regarding `COc1ccc([Si](C)(C)[C@@H]2[C@@H](CCn3cc([C@H](O)c4ccccc4)nn3)O[C@]3(C(=O)N(Cc4ccc(N5C(=O)c6cccc7cccc5c67)cc4)c4ccccc43)[C@H]2C)cc1`, the composite z-score is 0.314 in [1]; -0.556 in [3]; 0.273 in [4]; 0.702 in assay [5]; -0.154 in assay [6]; -0.0904 in assay [7]. The composite z-score was -0.131 in assay [8]; -0.0215 in assay [9]; 0.152 in assay [10]; 0.033 in the assay with Albumin (Bos taurus); -0.13 in assay [12]; -0.155 in assay [13]. For the same molecule, the composite z-score in assay [14] is 0.403; in assay [15], 0.791; in assay [16] it was 0.017; in the assay with Sam68 (KHDRBS1), 0.268; in assay [17] it was -0.177; in [18], -0.13. In assay [2], the z-score is -2.88. Also, the composite Z-score in assay [11] is -0.196 (inactive).

For `[N-]=[N+]=Nc1ccccc1[C@@H]1OC(c2ccc(OCCCO)cc2)=N[C@]1(CCS(=O)(=O)c1ccccc1)C(=O)N1CCOCC1`, the composite z-score in assay [1] was found to be 1.03; in assay [3] it was 0.647; in assay [4], 1.74; in assay [5] it was 0.764; in [6], 0.16; in assay [7] it was 0.326. The composite z-score worked out at 0.939 in assay [8]; 1.42 in [9]; 2.84 in assay [10]; 0.815 in the assay with Albumin (Bos taurus); 0.287 in assay [12]; 0.0263 in assay [13]. In addition, the composite z-score was 0.618 in [14]; 2.89 in [15]; 0.483 in assay [16]; 1.29 in the assay on Sam68 (KHDRBS1); -0.535 in assay [17]; 1.1 in [18]. For the same molecule, the z-score in assay [2] is 2.34. For the same molecule, the composite Z-score in assay [11] is 0.167 (inactive).

With `O=C(OCCF)C1=CCC(c2cccc(Cl)c2)O1` (stereo not given), the composite z-score in [1] was 0.628; in assay [3], 0.15; in assay [4], 0.0307; in assay [5], 0.164; in assay [6], -0.169; in assay [7], -0.0769. Further, the composite z-score is -0.0784 in [8]; 1.53 in assay [9]; 0.775 in [10]; 0.374 with Albumin (Bos taurus); -0.191 in assay [12]; -0.199 in assay [13]. Besides, the composite z-score in [14] is 0.593; in assay [15] it was 0.751; in assay [16], 0.142; with Sam68 (KHDRBS1), 0.748; in [17], -0.165; in assay [18], 0.532. Also, the z-score in assay [2] is -0.0162. In assay [11], the composite Z-score is 0.13 (inactive).

With `O=C(CS)NCCCCCCNC(=O)[C@H]1C[C@H]2C(=O)N3CCC[C@H]3C(=O)N2[C@H]1c1cccc(OCCO)c1`, the composite z-score was 1.36 in [1]; 0.36 in assay [3]; 0.803 in assay [4]; 0.0685 in [5]; -0.0236 in assay [6]; 0.251 in assay [7]. Further, the composite z-score in [8] is -0.353; in assay [9], 0.557; in [10], 0.383; in the assay with Albumin (Bos taurus), 0.0023; in [12], 0.0242; in assay [13], -0.105. The composite z-score was found to be 0.528 in [14]; 2.51 in assay [15]; 0.407 in assay [16]; 1.29 in the assay with Sam68 (KHDRBS1); 0.97 in assay [17]; 1.02 in assay [18]. This molecule also yielded a z-score in [2] of -0.36. The composite Z-score in assay [11] is -0.254 (inactive).

As to `C=C[C@@H](COC(C)=O)N(Cc1ccc([N+](=O)[O-])cc1)S(=O)(=O)c1ccc(Br)cc1`, the composite z-score in [1] was -0.541; in assay [3], 0.59; in [4] it was 0.989; in assay [5], 0.729; in assay [6], -0.0597; in assay [7], -0.0709. The composite z-score was 0.392 in assay [8]; 0.546 in assay [9]; 1.78 in assay [10]; 0.812 with Albumin (Bos taurus); -0.0647 in assay [12]; -0.0089 in assay [13]. Besides, the composite z-score in [14] worked out at 0.448; in [15] it was 0.432; in [16], 0.442; in the assay on Sam68 (KHDRBS1), 0.573; in assay [17], 0.241; in assay [18] it was 1.11. In [2], the z-score was -0.365. For the same molecule, the composite Z-score in [11] was 0.181 (inactive).
